Experimental data taken from a collection of fitness landscapes (doi:10.1126/science.1257360).
Whole data set: some 140,000 sequences, median “enrichment ratio after two sorts for PhoP signalling” near 0, cut for the highest 2% near 11. The entries come from a sample that favours the highest values as a whole.

B1: PhoQ; a variant is named by its letters at X, in order, P23837 (parent)
chain: MKKLLRLFFPLSLRVRFLLATAAVVLVLSLAYGMVALIGYSVSFDKTTFRLLRGESNLFYTLAKWENNKLHVELPENIDKQSPTMTLIYDENGQLLWAQRDVPWLMKMIQPDWLKSNGFHEIEADVNDTSLLLSGDHSIQQQLQEVREDDDDAEMTHSVAVNVYPATSRMPKLTIVVVDTIPVELKSSYMVWSWFIYVLSANLLLVIPLLWVAAWWSLRPIEALAKEVRELEEHNRELLNPATTRELTSLVRNLNRLLKSERERYDKYRTTLTDLTHSLKTPLXXLQXXLRSLRSEKMSVSDAEPVMLEQISRISQQIGYYLHRASMRGGTLLSRELHPVAPLLDNLTSALNKVYQRKGVNISLDISPEISFVGEQNDFVEVMGNVLDNACKYCLEFVEISARQTDEHLYIVVEDDGPGIPLSKREVIFDRGQRVDTLRPGQGVGLAVAREITEQYEGKIVAGESMLGGARMEVIFGRQHSAPKDE

Variants of: B1
Test: enrichment ratio after two sorts for PhoP signalling (ratio (wild type AVST 3.29)); higher = more functional
Settings: with PhoP (E. coli)

Variant	enrichment ratio
HCSM	≤ 0.25
CLFG	≤ 0.25
NIPT	≤ 0.25
TTKH	≤ 0.25
TTTH	20.3
KSTK	≤ 0.25
LTNH	≤ 0.25
YTTK	≤ 0.25
TTNH	12.2
TTTK	16.7
YTTH	≤ 0.25
YTNH	≤ 0.25
ENFF	≤ 0.25
VSFD	0.544
LAEF	≤ 0.25
YEFI	≤ 0.25
TRCW	≤ 0.25
YFRG	≤ 0.25
GFVM	≤ 0.25
RLME	≤ 0.25
QHMY	≤ 0.25
TECK	4.11
YWCM	≤ 0.25
TECM	31.3
NECM	28.2

Variant	enrichment ratio
FECM	5
LNCM	≤ 0.25
LECK	1.26
FNCM	5.18
MECM	36.6
DMCM	≤ 0.25
LECM	17.2
MACM	≤ 0.25
QCSI	≤ 0.25
QACK	≤ 0.25
GTRW	≤ 0.25
TLVA	≤ 0.25
TYNL	3.68
RPMT	≤ 0.25
HVPY	≤ 0.25
WMTR	≤ 0.25
WIHI	≤ 0.25
WFNQ	≤ 0.25
HCCF	≤ 0.25
TQVA	3.07
TGWG	5.4
TQVG	12.2
TQED	≤ 0.25
TQGD	2.92
TQWG	18.3

Variant	enrichment ratio
NQVC	≤ 0.25
KSWG	≤ 0.25
TQEG	≤ 0.25
WQVC	≤ 0.25
TQMD	63
TQVC	14.3
IQCQ	≤ 0.25
ACAH	4.6
GLLF	4.76
NFMP	≤ 0.25
LLRY	≤ 0.25
VNTC	≤ 0.25
IRDH	≤ 0.25
EIET	≤ 0.25
MPTT	≤ 0.25
KEKC	≤ 0.25
VMIT	≤ 0.25
TQSG	22.2
TQMQ	24.2
IQMQ	≤ 0.25
TQVQ	13.8
WQVQ	≤ 0.25
IQVQ	≤ 0.25
LAQG	≤ 0.25
TQMI	6.9

Variant	enrichment ratio
TQQG	16.8
PVSG	≤ 0.25
NVSG	≤ 0.25
KSQG	≤ 0.25
GHDF	≤ 0.25
PFFG	≤ 0.25
QSAN	≤ 0.25
HQRF	≤ 0.25
YLKI	≤ 0.25
YYVE	≤ 0.25
YDMW	≤ 0.25
QNMD	≤ 0.25
TQMA	12.7
SQMA	8.75
TQQR	≤ 0.25
WQAG	≤ 0.25
TQMV	7.29
NQMA	≤ 0.25
KQAG	≤ 0.25
TQMG	32.5
TQAG	28.2
EPSH	≤ 0.25
CFVH	≤ 0.25
RDRE	≤ 0.25
NQHC	≤ 0.25

Variant	enrichment ratio
RVAA	≤ 0.25
LDQA	≤ 0.25
TQQN	14.8
TQLN	13.2
NVTN	≤ 0.25
TQEN	≤ 0.25
TQFN	14.2
TQWN	10.1
FQFN	≤ 0.25
TQTN	15.4
DWTN	≤ 0.25
NQFN	≤ 0.25
KQLN	≤ 0.25
EQLN	≤ 0.25
VGED	≤ 0.25
FPIP	≤ 0.25
WVYL	≤ 0.25
IRTL	≤ 0.25
EQCN	≤ 0.25
NQCN	≤ 0.25
TQCN	24.9
YYPA	≤ 0.25
DFPF	≤ 0.25
RGMA	≤ 0.25
ITGA	≤ 0.25

Variant	enrichment ratio
YTGA	≤ 0.25
THMA	6.15
TTMA	13.4
WIMA	≤ 0.25
TTGA	12.6
NEMA	≤ 0.25
YTMA	≤ 0.25
NHMA	16.2
TGMA	26.1
GGMA	≤ 0.25
LFNF	≤ 0.25
DMIQ	≤ 0.25
LEWL	≤ 0.25
ADCH	9.13
GPHV	≤ 0.25
TGWN	≤ 0.25
PMPR	≤ 0.25
KQFD	≤ 0.25
WFVI	≤ 0.25
RFQA	≤ 0.25
VHFG	≤ 0.25
EVCW	≤ 0.25
AIMA	12.1
ATMA	1.82
AHMA	≤ 0.25

Variant	enrichment ratio
EPIW	≤ 0.25
NQNT	≤ 0.25
STVT	0.835
SSLK	5.98
SSAT	8.03
KSVT	≤ 0.25
SSVT	14.6
SSNT	≤ 0.25
SSLS	11.4
SSLA	7.43
SSLT	12
HWNL	≤ 0.25
QGSH	9.79
TMLT	1.84
HPCD	≤ 0.25
SSRS	≤ 0.25
HMWA	≤ 0.25
LPNW	0.366
QQHW	≤ 0.25
THTR	≤ 0.25
MKLH	≤ 0.25
AKLH	14.6
AHLH	≤ 0.25
CQLH	27.9
TPLH	≤ 0.25

Variant	enrichment ratio
HQLH	≤ 0.25
AQLH	13.8
RQLH	≤ 0.25
HKLH	≤ 0.25
KKLH	≤ 0.25
WQLH	≤ 0.25
TKLH	11.9
PTHK	≤ 0.25
EMCT	≤ 0.25
CHLM	≤ 0.25
QVLK	≤ 0.25
NHYM	≤ 0.25
SMCI	14.3
SMAQ	15.5
KYAQ	≤ 0.25
SMCY	11.6
SMCK	9.85
SLCY	2.99
SMGQ	11.7
MMCY	≤ 0.25
SMGG	1.44
SMHP	≤ 0.25
SMCS	10.4
KMAQ	≤ 0.25
